Assay outcomes from PubChem BioAssay.
Vaccinia mCherry – qHTS for Stage-Specific Inhibitors of Vaccinia Orthopoxvirus: mCherry Reporter Primary qHTS. Vaccinia virus mCherry reporter infection, fluorescence. Potency, µM (titrated, usually from 36.5 µM), inactives show at the top dose activity change, negative = inhibition, usual class: inhibitors. 0.63% of 310,000 active; calls by dose curve; tested in A549 cells; further: potency means the concentration at half of the fitted maximal effect; on the % scale 0 is the no-effect control and ±100 the full control effect; nearly all actives have a fitted effect of over 35% in size
Cycloheximide cs – Cycloheximide Counterscreen for Small Molecule Inhibitors of Shiga Toxin | cell reporter, cycloheximide protein synthesis inhibition counterscreen | max response, % | 12% of 300,000 active | AID 2314, 2010; in the data active means max response mostly above about 13%, no sharp cut-off; inactive means mostly below about 14%; further: read at 38.3 µM for the half of the compounds with a filed dose; 0% is about no effect
Marburg entry inh – qHTS for inhibitors of binding or entry into cells for Marburg Virus; 1.8% of 300,000 active; AID 540276, 2011; Marburg virus pseudotyped entry inhibition, cell reporter; Potency, µM (highest dose often 37.8 µM), for inactives: at the top dose activity change, negative = inhibition, hits mostly inhibitors; calls by dose curve; tested in HEK293 cells; further: potency means the concentration at half of the fitted maximal effect; on the % scale 0 is the no-effect control and ±100 the full control effect
LASV entry inh – qHTS for Inhibitors of binding or entry into cells for Lassa Virus | Lassa virus pseudotype entry inhibition, cell reporter | Potency, µM (top dose mostly 37.9 µM), for inactives: top-dose activity change, negative = inhibition, actives largely listed as inhibitors | 1.2% of 300,000 active | AID 540256, 2011; calls by dose curve; tested in HEK293 cells; further: potency means the concentration at half of the fitted maximal effect; on the % scale 0 is the no-effect control and ±100 the full control effect; nearly all actives have a fitted effect of over 50% in size
Vaccinia Venus – qHTS for Stage-Specific Inhibitors of Vaccinia Orthopoxvirus: Venus Reporter Primary qHTS; Vaccinia virus Venus reporter expression, fluorescence; Potency, µM (doses to about 36.5 µM), for inactives: at the top dose activity change, negative = inhibition, hits mostly inhibitors; 0.46% of 330,000 active; AID 720580, 2013; calls by dose curve; tested in A549 cells; further: potency means the concentration at half of the fitted maximal effect; on the % scale 0 is the no-effect control and ±100 the full control effect; nearly all actives have a fitted effect of over 30% in size
Shiga toxin inh – A qHTS for Small Molecule Inhibitors of Shiga Toxin; inhibition, % at 38.7 µM; 9.2% of 290,000 active; Vero cells, Shiga toxin protein synthesis inhibition reporter; in the data active means inhibition mostly above about 28%, no sharp cut-off; inactive means mostly below about 43%; further: 0% is about no effect
Starred values were filed as active, the others as inactive; i = inactive; ? = inconclusive; . = no result shown; + = active, no number; ! = not active in a repeat; [ ] = dose if it differs, or a comment. This excerpt belongs to a sample that is enriched for hits.

SMILES	Vaccinia mCherry	Cycloheximide cs	Marburg entry inh	LASV entry inh	Vaccinia Venus	Shiga toxin inh
Cc1ccc2[nH]cc(C(=O)NCc3cccs3)c(=O)c2c1	-23.8%	9.5	-18.5%	?	-28.4%	-4.9
O=C(NCc1ccc(Cl)cc1)N1CCN(Cc2ccccc2)CC1	.	-2.3	.	.	.	-6.9
Fc1ccc(C2=CC(c3ccc(F)cc3)n3c(nc4ccccc43)N2)cc1 (stereo not given)	-24.1%	.	.	?	7.1%	.
CCCc1cc2c(=O)c(-c3nc4ccccc4s3)c(COCC(=O)O)oc2cc1O	-6.2%	43.4*	24.4%[46.1 µM]	20.0%[46.1 µM]	2.3%	95.1*
C=CCSc1n[nH]c(-c2ccc(OC)cc2)n1	.	60.6*	1.2%	-18.2%	.	116.0*
COC(=O)C1=C(C)N(CCC2=CCCCC2)C(=O)C1	-0.6%	21.2*	-21.1%[46.1 µM]	-5.2%	-15.4%	23.9
CCCOc1ccc(Br)cc1CSC(=N)N	.	-3.6	7.3µM*	?	.	-5.6
CC(=O)Nc1sc2c(c1C(c1ccc(Cl)cc1)N1CCOCC1)CCCC2 (stereo not given)	-3.8%	-6.5	?	?	0.0%	-17.2
CCOc1cc(C2C(C(=O)c3ccccc3)=C(C(=O)OC)Nc3nnnn32)ccc1O (stereo not given)	-2.2%	22.8*	-2.2%	-25.0%	5.8%	32.8
COc1ccc(CCNC(=O)c2cccn2C)cc1	.	6.8	.	.	.	-14.7
COc1cc2c(cc1NC(=O)c1ccncc1)oc1ccccc12	-10.5%[1.46 µM]	15.3	-0.7%	12.6%	?	36.3
Cc1ccc(Nc2nc(N)nc(CSc3nncn3C)n2)cc1	-6.0%	27.9*	?	9.5%	-13.8%	63.7*
CCOCCCNS(=O)(=O)c1ccc(NC(=O)C2CC(=O)N(c3ccc(C)cc3)C2)cc1 (stereo not given)	?	-2.9	-23.4%[46.1 µM]	-7.9%	-24.9%	-11.2
Cc1ccccc1OCc1nc(-c2cccnc2)no1	-14.3%	-4.6	5.8%[46.1 µM]	12.0%[46.1 µM]	-10.9%	-2.0
Brc1ccc(OCCOc2cccc3cccnc23)cc1	-21.4%	-3.3	6.8%	12.1%	-10.5%	14.5
Cc1ccc(CNC(=O)CN(c2ccc(Cl)cc2)S(C)(=O)=O)cc1	.	12.1*	.	.	.	.
COc1ccc(C(=O)N2CCc3cc(OC)c(OC)cc3C2COc2ccc3c(C)cc(=O)oc3c2)c(OC)c1 (stereo not given)	-10.7%	.	10.4%[46.1 µM]	-2.0%[46.1 µM]	2.9%	.
C/C(Cn1nc([N+](=O)[O-])cc1C)=N\NC(=O)COc1ccccc1[N+](=O)[O-]	.	24.9*	16.6%	2.5%	.	+
O=c1c(N2CCOCC2)nsn1Cc1ccccc1	12.6µM*	2.6	2.8%[46.1 µM]	-7.2%	?	28.3
COc1cc2c(cc1NC(=O)C(C)Sc1cccc[n+]1[O-])oc1ccccc12 (stereo not given)	-7.4%	75.5*	?	15.3%	-20.7%	79.0*
CC(=O)OC(C)CS(=O)(=O)c1ccccc1 (stereo not given)	7.94µM*	-4.6	17.2%[46.1 µM]	9.5%	7.94µM*	-6.6
CCOc1ccc2nc(NC(=S)N(C)C)sc2c1	.	56.0*	-28.6%	-26.7%	.	104.2*
COc1ccc(NC(=O)COc2ccc(S(=O)(=O)NC3CCCCC3)cc2)cc1OC	-7.1%	.	?	-14.7%[46.1 µM]	-6.6%	.
CC(=O)C1=C(O)C(=O)N(CCCN2CCOCC2)C1c1ccccc1[N+](=O)[O-] (stereo not given)	-1.4%	34.8*	?	14.6%	-0.6%	104.5*
N[C@H](Cc1ccc(N(CCCl)CCCl)cc1)C(=O)O	.	.	5.8µM*	.	.	.
SMILES	Vaccinia mCherry	Cycloheximide cs	Marburg entry inh	LASV entry inh	Vaccinia Venus	Shiga toxin inh
COc1ccc(Cl)cc1NC(=O)Cn1ccn(-c2cc(C)cc(C)c2)c(=O)c1=O	-27.3%	.	.	6.2%[46.1 µM]	-27.1%	.
O=C(Cc1ccc(Br)cc1)N1CCN(c2ccccc2)CC1	-13.7%	16.6	-2.8%[46.1 µM]	13.8%	-10.3%	28.8
COc1ccccc1-c1ccnc(-n2ncc(C(=O)NCc3ccncc3)c2C)n1	?	.	.	.	-17.8%	.
Cc1cc(CC(C)C)n(-c2nc3ccccc3c(=O)n2OCc2ccccc2)n1	.	31.0*	-3.4%	-3.1%	.	44.7
CCOc1ccc(C(=O)NCCc2csc(-c3ccc(C(F)(F)F)cc3)n2)cc1OCC	-15.7%	.	.	-0.8%[46.1 µM]	-15.2%	.
CCOC(=O)c1ccc(N2Cc3ccccc3C2)cc1O	-3.0%	46.2*	-2.1%	6.6%	-11.2%	65.2*
CC(/C=C/c1ccccc1)=N/NC(=O)c1cnccn1	-27.8%	26.5*	19.3%[46.1 µM]	12.6%	-23.7%	32.1*
O=C(Nc1ccccc1OC(=O)c1ccc(Cl)cc1)c1ccc(Cl)cc1	-28.5%	36.5*	-26.7%	-0.8%	-18.2%	33.9*
O=C(O)c1cccc(Nc2nc(-c3cc4ccccc4oc3=O)cs2)c1	-0.8%	40.9*	?	?	-14.0%	73.8*
O=C1C(Cl)=C(N2CCCCCC2)C(=O)N1c1ccc(Cl)cc1	.	12.3*	.	.	.	17.8
COc1ccc(C(c2c(NC(=O)c3ccccc3)sc(C)c2C)N2CCN(CCO)CC2)cc1 (stereo not given)	-4.3%	21.9*	?	?	4.6%	55.9*
CC1CCC(Nc2ncnc3onc(-c4ccc(Cl)cc4)c23)CC1 (stereo not given)	-1.6%	.	.	-8.3%[46.1 µM]	-1.8%	.
Cc1ccc(C(=O)CC(=O)c2cc(Cl)ccc2O)cc1	i	34.7*	?	-72.5%	-26.6%	121.4*
O=C(NNc1cccc(Cl)n1)c1ccc(Cl)cc1Cl	.	24.0*	?	18.7%	.	29.1
O=C(N/N=C/c1ccc([N+](=O)[O-])o1)c1ccc(O)cc1	12.6µM*	16.1	?	?	?	75.8
O=C(NN=Cc1ccc(O)cc1)C(=O)NN=Cc1ccc(O)cc1	i	.	0.9%[46.1 µM]	25.9%[46.1 µM]	-0.8%	.
CCOc1ccc(NC(=O)c2cnccn2)cc1	.	17.6*	?	?	-15.9%	17.8*
COc1ccc(OC[C@H]2CN3[C@H](c4ccc(Br)cc4)[C@H](C)CC[C@H]3C(=O)O2)cc1	.	.	-7.5%[14.2 µM]	.	.	.
O=C(C[C@H]1C[C@H](C(=O)N2CCCCC2)[C@@]2(CCc3ccccc3)c3[nH]c4ccc(Cl)cc4c3CCN2C1=O)NCCc1ccccn1	?	.	.	.	12.6µM*	.
COc1ccccc1C(=O)C1CCCN(C(=O)CCC(=O)c2ccccc2)C1 (stereo not given)	i	12.4*	-22.7%[46.1 µM]	?	-18.6%	21.5
CC(=O)OC[C@H]1O[C@H](CC=NOC[C@@H](C)[C@H](OCc2ccccc2)C(C)C)C=C[C@@H]1OC(C)=O	.	.	-9.9%[14.2 µM]	.	.	.
COc1cccc(NC(=O)CSc2nc3c(sc4ccccc43)c(=O)n2CCCN2CCCC2)c1	.	16.3*	.	.	.	39.4*
Cn1c(=O)oc2cc(S(=O)(=O)N3CCC(C(=O)NCCc4ccccc4)CC3)ccc21	.	-1.1	.	.	.	45.1
O=C(Nc1ccc([N+](=O)[O-])cc1)OC1CCS(=O)(=O)C1 (stereo not given)	-2.4%	.	.	.	-1.2%	.
O=C(Nc1cnc2ccccc2c1)c1ccco1	-9.6%	32.6*	?	?	-13.7%	67.5*
CN(C)C(=O)c1ccc(NC(=O)c2sccc2-c2ccccc2)cc1	i	1.7	-0.3%[46.1 µM]	-0.1%[46.1 µM]	-14.0%	-6.3
